{
  "source": "PubChem BioAssay (NCI)",
  "note": "About 83,000 compounds went through this panel and 20% of them were active in at least one assay; those are over-represented in the sample as a whole.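 Compound tested at a single concentration for 48 hours in 96-well plates; a percent growth value below 10 was scored as active.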 A number with no mark means an inactive call. Activity calls are given as the source filed them.",
  "data": [
    {"system": "RPMI-8226 leukemia", "test": "NCI-60 one-dose screen, 48 h (100 = growth as untreated, 0 = no growth, -100 = all killed)", "conditions": "10 µM unless noted", "experimental": "Growth inhibition of the RPMI-8226 human tumor cell line is measured as a screen for anti-cancer activity. Cells are grown in 96 well plates and exposed to the test compound for 48 hours. Compounds are tested at a single concentration, which is 10^-5 M for most compounds. The reported endpoint is percent growth (GI% or GIPRCNT), where numbers from 0 - 100% represent growth inhibition, and numbers from -100% - 0 represent cell death. For example, a value of 40 represents 60% growth inhibition. A value of 0 means no net growth occurred over the course of the experiment. A value of -40 indicates 40% of cells at the beginning of the experiment died by the end of the experiment. A value of -100 means all cells are dead at the end of the experiment.\nNCI-60 Human Tumor Cell Lines Screen was performed using the standard one-dose NCI protocol, which is described in more detail at https://dtp.cancer.gov/discovery_development/nci-60/default.htm.\nCompounds with GIPRCNT values below 10 were considered active. Activity score was based on GIPRCNT using the following formula: […]\nScore is 0 for GIPRCNT values of 100 or above, 50 for GIPRCNT values of 0, and 100 for GIPRCNT values of -100.", "values": [
      {"smiles": "Cc1csc(N/N=C/c2ccncc2)n1", "growth": "131%"},
      {"smiles": "O=C1OC(/C=C/c2ccccc2)=NC/1=C/c1ccccc1[N+](=O)[O-]", "growth": "91.9%"},
      {"smiles": "COc1ccc2c(c1)sc1nc(-c3ccccc3)c(-c3cccc4ccccc34)n12", "growth": "18.8%"},
      {"smiles": "COc1ccc(/C=C/c2nc3ccccc3c(=O)n2-c2ccc(C#Cc3ccc(C(C)(C)C)cc3)cc2C)c(OC)c1", "growth": "52%"},
      {"smiles": "Clc1ccc(C2=NN[C@H](c3cn(-c4ccccc4)nc3-c3ccccc3)C2)cc1", "growth": "87.5%"},
      {"smiles": "CCCCCCCCCCCCCC", "growth": "103%"},
      {"smiles": "CCOC(=O)c1cc(N)nc2ccccc12", "growth": "106%"},
      {"smiles": "CCOC(=O)c1ccc2c(c1)[n+](=O)c(C(=O)c1ccc3ccccc3c1)c(C(F)(F)F)n2[O-]", "growth": "-66.8% (active)"},
      {"smiles": "CCOC(=O)N1C2CCC(C2)N1C(=O)OCC", "growth": "101%"},
      {"smiles": "N/C(=C\\C(=O)n1nc(-c2ccccc2)cc1N)c1ccccc1", "growth": "42.8%"},
      {"smiles": "COc1cccc(-c2cc(-c3cccs3)c(C#N)c(=O)[nH]2)c1", "growth": "98.3%"},
      {"smiles": "CSC1=N/C(=C\\c2cccc(OCc3ccc(Cl)cc3)c2)C(=O)N1", "growth": "67.7%"},
      {"smiles": "O=C1/C(=C/N2N=C(c3ccc(Cl)cc3)CC2c2ccccc2O)SC(=S)N1c1cccc(C(F)(F)F)c1", "note": "(stereo not given)", "growth": "25.4%"},
      {"smiles": "CCN(CC)c1cc(C)c(Cc2c(OC)ccc3ccccc23)cc1C", "growth": "102%"},
      {"smiles": "O=C1Nc2ccc(Cl)cc2/C1=C\\c1c(-c2ccc(F)cc2)nc2ccccn12", "growth": "70.4%"},
      {"smiles": "ClCCn1cnc2c(SCc3ccccc3Cl)ncnc21", "growth": "7.3% (active)"},
      {"smiles": "NC(CCC(=O)NC(CS)C(=O)NCC(=O)O)C(=O)O", "note": "(stereo not given)", "growth": "74.2%"},
      {"smiles": "CC(C)(C)OC(=O)N1CCCN(CCNc2nccc(-c3c(-c4cccc(O)c4)nc4sccn34)n2)S1(=O)=O", "growth": "96.8%"},
      {"smiles": "COc1ccccc1CNCCCN1C(=O)c2ccc3c4c(ccc(c24)C1=O)C(=O)N(CCCNCCCN)C3=O", "growth": "17.5%"},
      {"smiles": "COc1ccc(C(=O)OC2C(OC3C(O)COC(O[C@H]4C[C@H]5[C@@H]6CC=C7C[C@@H](O)CC[C@]7(C)[C@H]6CC[C@]5(C)[C@H]4[C@H](C)C(=O)CCC(C)C)C3OC(=O)C(C)C)OCC(O)C2O)cc1", "note": "(stereo not given in full)", "growth": "-27.4% (active)"},
      {"smiles": "COc1ccc(/C(C)=N/NC(=O)c2ccc(S(C)(=O)=O)cc2)cc1OC", "growth": "130%"},
      {"smiles": "CCC(=O)NC1=C(Cl)C(=O)C(NC(=O)CC)=C(Cl)C1=O", "growth": "-34.3% (active)"},
      {"smiles": "O=C(CSc1nnc(Cc2ccccc2Nc2c(Cl)cccc2Cl)n1-c1ccccc1)N1N=C(c2ccc3ccccc3c2)CC1c1ccc(Cl)cc1", "note": "(stereo not given)", "growth": "95.6%"},
      {"smiles": "ClCc1c(Cl)c(Cl)c(Cl)c(CCl)c1Cl", "growth": "18.4%"},
      {"smiles": "CCCCCCCCCCCCCCCCCC(=O)OCCCCCCCCCCCCC", "growth": "95%"},
      {"smiles": "CC1OC(n2c3ccccc3c3c4c(c5c6ccccc6[nH]c5c32)C(=O)N(CCN2CCOCC2)C4=O)CC(O)C1O", "note": "(stereo not given)", "growth": "27.8%"},
      {"smiles": "CCOC(=O)C1OC2(CCCC2)OC1C(=O)OCC", "note": "(stereo not given)", "growth": "84.8%"},
      {"smiles": "Cc1nn(-c2cccc(Cl)c2)c(C)c1N=Nc1ccc(Br)cc1", "growth": "95.4%"},
      {"smiles": "Cc1ccc([C@H]2c3[nH]c4ccccc4c3C[C@H]3C(=O)N(CCCCCCC(=O)NO)CC(=O)N23)cc1", "growth": "3.03% (active)"},
      {"smiles": "CCCCCCCCCCCCCCCCCC(=O)[O][Sn]([CH2]CCC)([CH2]CCC)[CH2]CCC", "growth": "-30.8% (active)"},
      {"smiles": "O=C(O)c1cc2cc(OCc3ccccc3)ccc2[nH]1", "growth": "94.3%"},
      {"smiles": "Clc1cccc(CNc2c3ccccc3nc3ccccc23)c1", "growth": "-23.5% (active)"},
      {"smiles": "COc1ccc(/C=N/NC(N)=S)c(OC)n1", "growth": "94.8%"},
      {"smiles": "NS(=O)(=O)c1ccc(CCn2c(SCC(=O)N/N=C/c3cc4ccccc4[nH]3)nc3ccccc3c2=O)cc1", "growth": "24.4%"},
      {"smiles": "COc1cc(CN(c2ccc(C)cc2)C2OC(=O)c3ccccc32)cc(OC)c1OC", "note": "(stereo not given)", "growth": "85.4%"},
      {"smiles": "COc1ccc2[nH]cc(C3(c4c[nH]c5ccc(OC)cc45)C(=O)Nc4ccc(F)cc43)c2c1", "growth": "40.9%"},
      {"smiles": "COc1cc(C2CC(c3ccccc3)=NN2C=O)ccc1Oc1nc2c(c(=O)n(C)c(=O)n2C)n1C", "note": "(stereo not given)", "growth": "61.1%"},
      {"smiles": "Cc1c(C(=O)Nc2ccccc2F)sc2c(=O)[nH]cnc12", "growth": "96.7%"},
      {"smiles": "CCN(CC)Cc1cc(Nc2ccnc3ccc(OC)cc23)ccc1O", "growth": "48.5%"},
      {"smiles": "c1cn2cc(-c3ccc4ncn(C5CCCCC5)c4c3)nc(-c3ccc4c(c3)ncn4C3CCCCC3)c2n1", "growth": "-37.9% (active)"}
    ]}
  ]
}
